Drawing on PubChem BioAssay, this text covers composite z-score and z-score for five compounds.

Assay [1] has as its system Wnt5a (protein binding on small-molecule microarray). The assay is described as follows: small molecules binding Wnt5a protein – biophysical, small-molecule microarray, 635/667 nm fluorescence, primary screen (AID 1142).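 Also: fluorescence read at 667 nm with signal to noise per printed feature.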 Particulars: 635 nm fluorescence, higher = more signal.
Assay [2] in a line: ATP-based viability of Huh7 replicon cells – cell-based, CellTiter-Glo luminescence, basal, 48 h, cytotoxicity control for HCV replication inhibitor project, primary screen (AID 1143).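 Also: Huh7 hepatoma cells carrying a hepatitis C replication reporter with no stimulus; test concentration not given here.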 The following applies: higher = more signal, called active from +8 up or from −8 down. Background: A replicon is a self-replicating genome or part of one, used to study replication in cells.
Assay [3] can be described thus: Pseudomonas biofilm growth suppression – PAO1 strain, BacTiter-Glo luminescence, LB-PBS, primary screen (AID 1144). Particulars: P. aeruginosa PAO1 biofilm, 12 h, higher = more signal.
A short description of assay [4]: basal CRE-LacZ reporter activity in PC12 – cell-based, unstimulated, primary screen (AID 1145). Particulars: no forskolin, luminescence, 4.5 h, higher = more signal, called active from +8 up or from −8 down.
Assay [5] can be described thus: forskolin-driven CRE-LacZ activity in PC12 – cell-based, CRE-LacZ reporter, forskolin-stimulated, primary screen (AID 1146).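 Also: PC12 cells with 6xCRE LacZ reporter stimulated by forskolin 10 µM; beta-galactosidase reporter signal reflecting CREB driven transcription.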 Particulars: luminescence, 4.5 h, higher = more signal, called active from +8 up or from −8 down.
In assay [6] the target is Streptavidin (Streptomyces avidinii) (UniProt P22629). The assay is described as follows: compounds binding control protein streptavidin – biophysical, small-molecule microarray, 635/667 nm fluorescence, artefact control for SMM compound annotation, primary screen (AID 1147).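 Also: signal reflects streptavidin binding to arrayed compounds as a control protein.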 The following applies: higher = more signal.
Streptavidin (Streptomyces avidinii), sequence (P22629 whole entry, looked up): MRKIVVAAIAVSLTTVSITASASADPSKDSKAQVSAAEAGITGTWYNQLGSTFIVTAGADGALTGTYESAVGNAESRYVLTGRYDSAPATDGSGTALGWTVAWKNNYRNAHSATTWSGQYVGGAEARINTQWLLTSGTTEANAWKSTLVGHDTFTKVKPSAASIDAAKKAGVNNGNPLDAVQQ
The nature of assay [7]: probe aInhba binding on compound microarray – biochemical, small-molecule microarray, 635/667 nm fluorescence, primary screen (AID 1148).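 Also: score merges 667nm spot fluorescence with signal-to-noise for antibody binding to printed compounds.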 The following applies: higher = more signal.
For assay [8], the target named is Torsin-1A (Homo sapiens) (UniProt O14656). Nature of the assay: TOR1A wild-type binding on microarray – cell lysate, small-molecule microarray, lysate, 635/667 nm, primary screen (AID 1149). Particulars: COS7 hTOR1A-WT lysate, 635 nm fluorescence, higher = more signal.
Torsin-1A (Homo sapiens), sequence (O14656 whole entry, looked up): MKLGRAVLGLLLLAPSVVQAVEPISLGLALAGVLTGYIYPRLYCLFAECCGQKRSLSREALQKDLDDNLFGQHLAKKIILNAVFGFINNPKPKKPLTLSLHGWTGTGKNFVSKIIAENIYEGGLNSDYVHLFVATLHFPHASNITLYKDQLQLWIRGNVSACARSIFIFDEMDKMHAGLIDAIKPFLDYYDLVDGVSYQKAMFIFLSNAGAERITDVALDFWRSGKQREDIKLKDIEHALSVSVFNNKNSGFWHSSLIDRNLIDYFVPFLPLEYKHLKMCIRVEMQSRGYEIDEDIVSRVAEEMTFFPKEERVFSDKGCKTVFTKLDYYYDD
The target is the same in assay [9]. The assay is described as follows: torsin A mutant lysate binding on microarrays – cell lysate, small-molecule microarray, COS7 lysate, 635/667 nm fluorescence, primary screen (AID 1150).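 Also: score pools 667 nm emission and signal to noise measuring lysate protein binding.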 Particulars: COS7 hTOR1A mutant lysate, 635 nm fluorescence, higher = more signal.
The subject of assay [10] is Sonic hedgehog protein (Shh). The assay is described as follows: Sonic hedgehog microarray binding compounds – biochemical, small-molecule microarray, 635/667 nm fluorescence, primary screen (AID 1151).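 Also: Shh protein binding to compounds spotted on small-molecule microarray slides; score combines spot fluorescence intensity with signal-to-noise across triplicate slides.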 The following applies: 635 nm fluorescence, higher = more signal.
The nature of assay [11]: optical density shifts of acrAB sulA E. coli – strain DRC41, OD650, 48 h, E. coli filamentation inducer project, primary screen (AID 1152).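 Also: E. coli MC1000 strain DRC41 lacking acrAB efflux pump and sulA.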 The following applies: higher = more signal, called active from +8 up or from −8 down.
Assay [12] is described as follows: probe aLefty1 binding on compound microarray – biochemical, small-molecule microarray, 635/667 nm fluorescence, primary screen (AID 1153).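 Also: score merges spot fluorescence with signal-to-noise ratio from the scanned slide images.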 The following applies: higher = more signal.
Assay [13] is described as follows: plasmodial surface anion channel blockers, osmotic lysis – cell-based, P. falciparum Indochina, OD700, 1 h, primary screen (AID 1154). Particulars: P. falciparum Indochina infected RBC osmotic lysis, higher = more signal, called active from +8 up or from −8 down.
The nature of assay [14]: plasmodial surface anion channel blockers, osmotic lysis – cell-based, P. falciparum Indochina, OD700, 2 h, primary screen (AID 1155).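 Also: lysis reports solute entry through the parasite surface anion channel PSAC.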 Particulars: P. falciparum Indochina infected erythrocytes, higher = more signal, called active from +8 up or from −8 down.
Assay [15] in a line: changes in parasitized red cell lysis, either direction – P. falciparum Indochina, OD700, 3 h, PSAC antagonist project, primary screen (AID 1156). Particulars: P. falciparum-infected erythrocytes, osmotic lysis, higher = more signal, called active from +8 up or from −8 down.
Assay [16] is described as follows: plasmodial surface anion channel blockers, osmotic lysis – cell-based, P. falciparum Indochina, OD700, 18 h, primary screen (AID 1157). The following applies: P. falciparum Indochina infected erythrocytes, osmotic lysis OD700, 18 h; higher = more signal, called active from +8 up or from −8 down.
Assay [17] is described as follows: S6 kinase pathway phospho-S6 level changes – cell-based, A549, cytoblot, luminescence, serum-stimulated, primary screen (AID 1158).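 Also: serum-stimulated A549 lung adenocarcinoma cells; signal is phosphorylated S6 detected by cytoblot immunostaining with HRP secondary.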 Particulars: 5 h, higher = more signal.
For assay [18], the target named is NADPH oxidase 2 (Homo sapiens) (UniProt P04839). The assay is described as follows: compounds shifting NOX2 Amplex Red fluorescence – cell-based, HEK293-NOX2, PMA-stimulated, NOX inhibitor project, primary screen (AID 1159). Also: test concentration not given here. The following applies: 45 min, higher = more signal, called active from +8 up or from −8 down.
NADPH oxidase 2 (Homo sapiens), sequence (P04839 whole entry, looked up): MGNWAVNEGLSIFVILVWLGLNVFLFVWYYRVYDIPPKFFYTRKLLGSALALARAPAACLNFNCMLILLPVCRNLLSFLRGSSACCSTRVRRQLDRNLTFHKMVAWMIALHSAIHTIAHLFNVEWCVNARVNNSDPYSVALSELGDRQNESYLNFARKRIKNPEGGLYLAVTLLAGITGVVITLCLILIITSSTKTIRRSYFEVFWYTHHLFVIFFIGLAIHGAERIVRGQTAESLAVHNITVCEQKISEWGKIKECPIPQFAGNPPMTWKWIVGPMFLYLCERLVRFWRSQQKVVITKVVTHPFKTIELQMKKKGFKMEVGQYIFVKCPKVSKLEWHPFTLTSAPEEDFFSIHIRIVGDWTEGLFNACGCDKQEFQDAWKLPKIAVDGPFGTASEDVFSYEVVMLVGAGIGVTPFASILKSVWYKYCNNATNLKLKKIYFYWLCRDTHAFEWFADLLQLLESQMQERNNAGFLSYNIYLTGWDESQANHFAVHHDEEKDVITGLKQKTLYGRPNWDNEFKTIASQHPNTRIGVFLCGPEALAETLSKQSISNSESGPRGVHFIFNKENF
Assay [19] addresses NADPH oxidase 4 (Homo sapiens) (UniProt Q9NPH5). Nature of the assay: compounds shifting NOX4 Amplex Red fluorescence – cell-based, HEK293-NOX4, tetracycline-induced, NOX inhibitor project, primary screen (AID 1160). The following applies: HEK293-NOX4, Amplex Red H2O2 fluorescence, 45 min; higher = more signal, called active from +8 up or from −8 down.
For assay [20], the target named is NADPH oxidase 5 (Homo sapiens) (UniProt Q96PH1). Nature of the assay: compounds shifting NOX5 Amplex Red fluorescence – cell-based, HEK293-NOX5, NOX inhibitor project, primary screen (AID 1161). Particulars: HEK293-NOX5, ionomycin, 45 min, higher = more signal.
NADPH oxidase 5 (Homo sapiens), sequence (Q96PH1 whole entry, looked up): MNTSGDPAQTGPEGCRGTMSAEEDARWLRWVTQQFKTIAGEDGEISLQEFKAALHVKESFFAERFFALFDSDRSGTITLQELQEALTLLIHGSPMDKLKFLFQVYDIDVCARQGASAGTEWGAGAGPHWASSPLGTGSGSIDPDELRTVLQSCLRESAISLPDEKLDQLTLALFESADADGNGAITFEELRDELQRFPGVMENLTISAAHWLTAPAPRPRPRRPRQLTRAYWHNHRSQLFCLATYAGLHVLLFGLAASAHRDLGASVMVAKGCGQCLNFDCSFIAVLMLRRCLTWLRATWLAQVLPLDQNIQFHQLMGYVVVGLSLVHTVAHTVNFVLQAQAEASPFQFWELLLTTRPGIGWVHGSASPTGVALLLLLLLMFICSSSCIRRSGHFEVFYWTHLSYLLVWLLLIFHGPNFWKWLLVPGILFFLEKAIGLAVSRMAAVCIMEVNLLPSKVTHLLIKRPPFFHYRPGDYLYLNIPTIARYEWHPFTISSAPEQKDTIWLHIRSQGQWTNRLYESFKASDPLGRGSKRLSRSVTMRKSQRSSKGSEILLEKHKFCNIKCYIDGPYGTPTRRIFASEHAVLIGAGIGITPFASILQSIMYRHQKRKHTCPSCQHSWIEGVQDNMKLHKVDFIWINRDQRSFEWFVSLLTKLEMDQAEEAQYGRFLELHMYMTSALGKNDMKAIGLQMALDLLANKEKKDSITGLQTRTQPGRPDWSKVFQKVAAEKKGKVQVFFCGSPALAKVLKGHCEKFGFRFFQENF

Activity calls are given as the source filed them. Unless noted, no rule for the calls is given here.

NADPH oxidase 4 (Homo sapiens), sequence (Q9NPH5 whole entry, looked up): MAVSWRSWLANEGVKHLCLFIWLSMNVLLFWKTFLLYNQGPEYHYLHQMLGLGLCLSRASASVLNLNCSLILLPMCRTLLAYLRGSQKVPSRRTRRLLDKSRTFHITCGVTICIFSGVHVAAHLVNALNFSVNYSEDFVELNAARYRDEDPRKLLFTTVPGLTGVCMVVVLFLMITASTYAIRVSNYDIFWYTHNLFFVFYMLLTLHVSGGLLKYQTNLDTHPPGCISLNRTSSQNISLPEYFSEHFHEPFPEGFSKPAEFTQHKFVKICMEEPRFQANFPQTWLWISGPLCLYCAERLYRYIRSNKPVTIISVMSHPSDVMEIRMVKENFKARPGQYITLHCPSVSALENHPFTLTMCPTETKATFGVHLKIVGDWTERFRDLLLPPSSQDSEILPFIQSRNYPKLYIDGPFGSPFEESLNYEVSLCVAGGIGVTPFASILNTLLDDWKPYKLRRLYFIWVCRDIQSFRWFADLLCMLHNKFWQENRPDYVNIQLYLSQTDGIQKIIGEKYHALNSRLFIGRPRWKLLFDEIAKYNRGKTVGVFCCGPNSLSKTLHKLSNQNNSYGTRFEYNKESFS

Regarding `CC(C)=CCCC(C)=CCON=C1C[C@@H](O)[C@@H](O)[C@@H]2[C@@H]3C(=O)N([C@@H](C)c4ccccc4)C(=O)[C@@H]3CC[C@@H]12`, the composite z-score is 0.143 in assay [1]; 0.242 in [6]; -0.121 in assay [7]; 0.337 with Torsin-1A (Homo sapiens) [8]; 1.09 with Torsin-1A (Homo sapiens) [9]; 0.672 in [10]. In [12], this compound returned a composite z-score of 0.0794. Besides, the z-score in [2] is -1.19 (inactive); in assay [3], 0.491 (inactive); in assay [4], -0.834 (inactive); in assay [5], -0.541 (inactive); in [11], -0.0368 (inactive); in assay [13], 0.336 (inactive). The z-score in assay [14] was -0.168 (inactive); in assay [15], -0.291 (inactive); in assay [16] it was 0.183 (inactive); in assay [17], -0.814; in [18], 0.311 (inactive); in assay [19], -0.0815 (inactive). Besides, the z-score in assay [20] was -0.919.
Consider `O=C1C[C@@H](O)[C@@H](O)[C@@H]2[C@@H]3C(=O)N(c4ccc(F)cc4F)C(=O)[C@@H]3CC[C@H]12`, for which the composite z-score in assay [1] was 0.0583; in assay [6] it was 0.234; in [7], -0.101; with Torsin-1A (Homo sapiens) [8], 0.403; in the assay with Torsin-1A (Homo sapiens) [9], 0.302; in assay [10] it was 1.09. Also, the composite z-score in [12] was -0.147. Also, the z-score in assay [2] is -1.24 (inactive); in [3], 0.0279 (inactive); in assay [4], 0.064 (inactive); in assay [5], -0.13 (inactive); in assay [11] it was -0.706 (inactive); in [13], -0.0503 (inactive). Further, the z-score in assay [14] was 0.0554 (inactive); in [15], -0.737 (inactive); in [16], 0.06 (inactive); in [17], 0.0123; in assay [18], 1.09 (inactive); in [19], 0.366 (inactive). In assay [20], the z-score is -0.158.
On to `O=C1[C@H]2[C@H]3[C@H](O)[C@H](O)CC(=NO[C@@H]4O[C@H](CO)[C@@H](O)[C@H](O)[C@H]4O)[C@H]3CC[C@H]2C(=O)N1C[C@@H]1CCCO1`, for which the composite z-score was 0.16 in [1]; 0.253 in assay [6]; -0.159 in assay [7]; 0.288 with Torsin-1A (Homo sapiens) [8]; 0.952 in the assay with Torsin-1A (Homo sapiens) [9]; -0.167 in assay [10]. Further, the composite z-score in assay [12] was -0.0054. In addition, the z-score in assay [2] is 0.297 (inactive); in assay [3], 0.261 (inactive); in assay [4] it was -0.477 (inactive); in assay [5], -0.105 (inactive); in [11], 0.819 (inactive); in assay [13], 0.651 (inactive). For the same compound, the z-score in assay [14] was 0.544 (inactive); in assay [15], 0.0197 (inactive); in [16] it was 0.353 (inactive); in [17], -0.164; in [18], -2.4 (inactive); in assay [19], 0.513 (inactive). In addition, the z-score in [20] was 0.488.
Turning to `O=C1[C@H]2[C@H]3[C@H](O)[C@H](O)CC(=NOCc4ccccc4)[C@@H]3CC[C@H]2C(=O)N1c1cccc(Oc2ccccc2)c1`, the composite z-score in assay [1] was -0.0001; in [6] it was 0.0831; in assay [7], -0.024; in the assay with Torsin-1A (Homo sapiens) [8] it was 0.186; with Torsin-1A (Homo sapiens) [9], 0.0495; in assay [10], 1.03. Besides, the composite z-score in assay [12] was 0.082. Moreover, the z-score in [2] is -0.558 (inactive); in assay [3] it was 1.31 (inactive); in assay [4], -0.658 (inactive); in assay [5], 0.0169 (inactive); in assay [11], 1.16 (inactive); in assay [13], 2.88 (inactive). Moreover, the z-score was 1.72 (inactive) in [14]; 1.19 (inactive) in assay [15]; 0.845 (inactive) in assay [16]; -0.116 in assay [17]; -1.11 (inactive) in assay [18]; 0.735 (inactive) in [19]. In addition, the z-score in [20] was -1.18.
Take `COc1ccc(O[C@H]2C=C[C@@H](c3ccccc3)O[C@@H]2COC(=O)CCC(C)=NOC[C@@H](O)COCc2ccco2)cc1`: the composite z-score is -1.31 in assay [1]; -2.51 in assay [6]; -0.443 in assay [7]; -6.12 with Torsin-1A (Homo sapiens) [8]; -2.73 in the assay with Torsin-1A (Homo sapiens) [9]; -1.09 in assay [10]. The composite z-score in assay [12] is -1.43. The z-score is -1.42 (inactive) in [2]; 0.104 (inactive) in [3]; 3.94 (inactive) in assay [4]; -0.215 (inactive) in assay [5]; -1.45 (inactive) in [11]; 6.71 (inactive) in assay [13]. Also, the z-score in assay [14] was -1.05 (inactive); in [15], 0.382 (inactive); in assay [16], -2.06 (inactive); in assay [17] it was 1.18; in assay [18], -3.53 (inactive); in [19], -0.876 (inactive). Besides, in [20], the z-score was -4.55.
